Hits are enriched below; roughly 6.9% of the tested compounds scored in any of these assays.
HP1b binding inh: blocks HP1-beta chromodomain binding to methylated histone tails; P83916; AlphaScreen HP1-beta / biotin-H3K9me3 peptide binding; Potency, µM (highest dose often 114 µM), inactives show top-dose activity change, negative = inhibition, usual class: inhibitors; 390,000 compounds, 0.56% hits; also: nearly all actives have a fitted effect of over 70% in size
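AlphaScreen: HP1-beta (50 nM) preformed 30 min with biotin-H3(1-18)K9me3 peptide (50 nM) in PBS pH 7.4, 0.01% Tween-20. Compound added for 30 min at RT, then streptavidin donor/nickel chelate acceptor beads (10 ug/mL) for 30 min.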
PLK1 PBD inh: PLK1 (human) polo-box domain binding inhibition; Plk1 PBD binding of FITC phosphopeptide, fluorescence polarization; P53350; Potency, µM, for inactives: max response, negative = inhibition, usual class: inhibitors; AID 720504; 360,000 compounds, 2.8% hits; also: series mostly up to about 57 µM; % is scaled to controls: 0 for no effect and ±100 for the full control effect; nearly all actives have a fitted effect of over 65% in size
Target sequence (P53350 whole entry, looked up, the tested form may be a part): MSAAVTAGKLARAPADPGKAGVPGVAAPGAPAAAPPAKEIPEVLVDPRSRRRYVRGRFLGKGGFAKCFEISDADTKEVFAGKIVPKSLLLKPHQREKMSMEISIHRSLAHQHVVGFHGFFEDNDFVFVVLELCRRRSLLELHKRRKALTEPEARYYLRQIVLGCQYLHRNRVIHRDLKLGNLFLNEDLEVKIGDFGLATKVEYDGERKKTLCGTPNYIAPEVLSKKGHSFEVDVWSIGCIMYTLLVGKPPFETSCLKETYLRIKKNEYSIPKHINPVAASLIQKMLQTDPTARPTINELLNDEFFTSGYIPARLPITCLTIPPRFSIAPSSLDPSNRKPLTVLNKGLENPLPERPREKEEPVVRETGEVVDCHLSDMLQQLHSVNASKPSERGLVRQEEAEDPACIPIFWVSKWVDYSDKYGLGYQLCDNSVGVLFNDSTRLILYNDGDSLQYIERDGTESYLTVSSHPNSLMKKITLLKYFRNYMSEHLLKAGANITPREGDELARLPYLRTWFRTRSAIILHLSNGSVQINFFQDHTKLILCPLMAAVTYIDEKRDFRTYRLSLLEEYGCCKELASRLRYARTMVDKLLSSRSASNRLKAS
VDR inhibitor: blocks the human vitamin D receptor; Potency, µM, for the others: max response, negative = inhibition, hits mostly inhibitors; 400,000 compounds, 0.93% hits; VDR-SRC2-3 peptide fluorescence polarization, 2 h; P11473; AID 504847; also: % is scaled to controls: 0 for no effect and ±100 for the full control effect
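FP read-out; VDR + SRC2-3 coactivator peptide; 23 nl compound by pintool; 2 h RT incubation; reagents held at 4 deg C, protected from light.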
JMJD2A Tudor: inhibitors of human JMJD2A Tudor domain; AlphaScreen JMJD2A-Tudor / H3K4me3 peptide binding; Potency, µM (titrated, usually from 114 µM), for the others: at the top dose activity change, negative = inhibition, most hits filed as inhibitors; O75164; 390,000 compounds, 4.4% hits; also: % is scaled to controls: 0 for no effect and ±100 for the full control effect; nearly all actives have a fitted effect of over 50% in size
L3MBTL1 inh: L3MBTL1 (human) inhibition; AID 485360; 230,000 compounds, 0.66% hits; Potency, µM (top dose mostly 57.1 µM), for inactives: at the highest dose activity, negative = inhibition, hits mostly inhibitors; AlphaScreen L3MBTL1–H3K9me1 peptide binding; also: % is scaled to controls: 0 for no effect and ±100 for the full control effect; nearly all actives have a fitted effect of over 60% in size
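AlphaScreen proximity signal between nickel-chelate acceptor and streptavidin donor beads (final 10 ug/mL) reports binding of 50 nM L3MBTL1 to 75 nM biotin-H3 K9me1 peptide; complex incubated with compounds 30 min at room temperature; cefsulodin titration as control.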
BAZ2B inh: blocks human BAZ2B; Q9UIF8; AlphaScreen BAZ2B-H3K14Ac peptide displacement; Potency, µM (highest dose often 114 µM), without a hit: top-dose activity change, negative = inhibition, hits mostly inhibitors; 360,000 compounds, 4.4% hits; also: % is scaled to controls: 0 for no effect and ±100 for the full control effect; nearly all actives have a fitted effect of over 60% in size
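Multi-concentration screen (max 110 uM) measuring displacement of acetylated histone H3 peptide from BAZ2B by AlphaScreen, using 50 nM protein, 50 nM peptide and 10 ug/mL streptavidin donor plus Ni-chelate acceptor beads.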
The depositor's hits bear a star; ? = inconclusive; . = no result given; ! = not active in a repeat; [ ] = dose if it differs, or a comment. Calls follow the shape of the dose curve; as a rule, active = well fitted curve in the direction sought with a large enough effect; inconclusive = small, poorly fitted or top-dose-only effect, or another doubt; inactive = no such curve, though single readings can be large; an effect the other way counts as inactive or inconclusive. Potency is read from the fitted curve at half-maximal effect.

SMILES	HP1b binding inh	PLK1 PBD inh	VDR inhibitor	JMJD2A Tudor	L3MBTL1 inh	BAZ2B inh
COc1ccc(NC(=O)c2cccnc2SC)cc1OC	29%	-2%	9%	-3%	.	10%
COc1ccc(/C=N/Nc2nccnc2Cl)c(OC)c1	-6%	-18%	-1%	-6%[11.4 µM]	3%	?
N#Cc1ccccc1NC(=O)C(=O)NCCc1csc(-c2ccc(C(F)(F)F)cc2)n1	30%[57 µM]	.	2%	3%	.	2%
COc1ccc(NC(=O)CCc2nc3cccnc3n2-c2ccccc2)c(OC)c1	-7%	.	-22%	?	.	?
O=c1[nH]c2ccccc2c(O)c1O	?	11µM*	7.1µM*	50µM*	6%	2%
COc1ccccc1OCC(O)CN1CCN(CC(=O)Nc2c(C)cccc2C)CC1 (stereo not drawn)	19%	-14%	-14%	89µM*!	8%	0%
CCN(CC(=O)Nc1ccccc1C(F)(F)F)C(=O)c1ccccc1OCc1ccc(F)cc1	18%	2%	7%	-22%	.	.
COCCCn1c(Cc2csc(Nc3ccccc3)n2)nnc1SCC(N)=O	-19%	?	8%	?	-13%	56µM*
c1ccc(CNc2ncnc3c2ncn3Cc2ccccc2)cc1	30%	.	-18%	-17%	.	.
Cc1cc(C)nc(/N=C2\NC(=O)CC(C(=O)O)N2c2ccc(F)c(Cl)c2)n1 (stereo not drawn)	.	.	.	.	-24%	-20%
Nc1ncnc2[nH]c(=O)[nH]c12	.	.	11%	.	.	.
O=C(NCCc1csc(-c2cccc(F)c2)n1)c1cccs1	25%[57 µM]	.	-1%	-3%	.	5%
CCOC(=O)c1c(-c2ccc(C)cc2)csc1NC(=O)c1cc(=O)c2cc(C)c(C)cc2o1	15%	.	4%	8%	.	-15%
Nc1nc(=O)n(C2OC(CO)C(O)C2O)cc1Cl (stereo not drawn)	.	.	-5%	.	.	.
CCCCOc1cccc(C(=O)N(Cc2ccc(N(C)C)cc2)C2CCS(=O)(=O)C2)c1 (stereo not drawn)	?	.	-4%	56µM*	.	-19%
CCS(=O)(=O)n1nc(C(=O)N2CCOCC2)nc1N	25%	-15%	15%	89µM*	6%	?
Cc1cc(SCC(=O)Nc2nsc(-c3ccc(C(C)(C)C)cc3)n2)nc2ccccc12	22%	.	-22%	-21%	.	-11%
CCSc1ncc(Cl)c(C(=O)Nc2ccc(S(=O)(=O)N(C)c3ccccc3)cc2)n1	18%	.	28%	-28%	.	-16%
Cc1cc(-c2ccccc2)c(C#N)c(=S)[nH]1	79µM*	-25%	-19%	6.3µM*	2%	-9%
O=C(NCCc1csc(-c2ccc(C(F)(F)F)cc2)n1)C(=O)Nc1cc(F)ccc1F	30%[57 µM]	.	8%	-4%	.	5%
Cc1ccc(S(=O)(=O)c2nnn3c2nc(N2CCN(c4ccccc4F)CC2)c2ccccc23)cc1C	9%	.	2%	-14%	.	2%
Cc1cccc(N=Nc2cnc(N)s2)c1	?	?	?	45µM*	-5%	?
COc1ccc(Cn2nnnc2C(c2ccccn2)N2CCN(c3ccc(O)cc3)CC2)cc1 (stereo not drawn)	?	.	-4%	32µM*	.	.
O=C(CCCSc1ccccc1)Nc1nc(-c2ccccn2)cs1	16%	21µM*	?	-27%	.	-1%
CCOC(=O)c1ccc2nc(C(F)(F)F)[nH]c(=O)c2c1	3%	27µM*	-4%	8%[11.4 µM]	4%	2%
SMILES	HP1b binding inh	PLK1 PBD inh	VDR inhibitor	JMJD2A Tudor	L3MBTL1 inh	BAZ2B inh
NC(=O)COC(=O)CN1C(=O)C2CCCCC2C1=O (stereo not drawn)	9%	2%	9%	-15%	2%	2%
CCCSc1ccc([C@@H]2[C@@H]3C(=O)N(C)C(=O)[C@@H]3[C@]3(C(=O)OC)CCCN23)cc1OC	24%	-14%	-25%	-27%	-6%	?
O=C(c1nnsc1S(=O)c1ccc(Cl)cc1)N1CCOCC1 (stereo not drawn)	?	1.1µM*	7.9µM*	7.1µM*	-21%	-1%
CCC(C)N=C1Sc2nc3ccc(C)cc3cc2CN1CCOC (stereo not drawn)	-10%	24µM*	-27%	45µM*	15%	-19%
COc1ccc(C(=O)/C=C/c2ccc(O)cc2)cc1	9%	-3%	-11%	-31%	8%	-26%
COc1cccc(/C=N/NC(=O)c2ccncc2)c1OC(=O)c1ccc(Br)cc1	13%	-25%	-7%	?	.	-23%
CC(C(=O)Nc1ncc([N+](=O)[O-])s1)N1C(=O)c2ccccc2S1(=O)=O (stereo not drawn)	-9%	-25%	-15%	20µM*	8%	-36%
S=c1[nH]nc(-c2cccnc2)n1Cc1ccccc1	11%	-11%	3%	8.9µM*	5%[11.4 µM]	-5%
COCCNC(=O)C1(C)CCCN(C(=O)c2cc(OC)c(OC)c(OC)c2)C1 (stereo not drawn)	.	-5%	.	.	.	.
Cc1cc2c(s1)c1cnn(Cc3cc(C(F)(F)F)cc(Cl)c3F)c(=O)c1n2C	.	.	.	-27%	.	.
COc1ccc([N+](=O)[O-])cc1NS(=O)(=O)c1ccc(C)cc1	12%	-3%	11%	-18%	.	-12%
Cc1ccc(/C=C(\CCC(=O)O)c2nc3ccccc3s2)cc1[N+](=O)[O-]	5%	?	-21%	-30%	0%	-11%
O=C(CSc1nnc(SCc2cccc3ccccc23)s1)Nc1ccc(C(=O)O)cc1	?	24µM*	-19%	13µM*	-10%	?
Cc1ccc(C(=O)C2=C(O)C(=O)N(Cc3ccco3)C2c2ccc(N(C)C)cc2)o1 (stereo not drawn)	22%	-10%	-14%	?	.	35µM*
CC(=O)C1=C(C)NC(SCc2cccc3ccccc23)=C(C#N)C1c1ccco1 (stereo not drawn)	37%	-7%	-20%	10µM*	-1%	-8%
O=S(=O)(NCc1cn2ccccc2n1)c1ccccc1F	12%	-8%	0%	-22%	.	-20%
CC(C)NC(=S)N/N=C/c1cc(Br)ccc1O	?	?	-16%	50µM*	?	18µM*
Cc1cccc(NC(=O)c2ccc(CN3CC(=O)N4CCCCC4C3=O)cc2)c1C (stereo not drawn)	15%	.	12%	-12%	.	1%
NS(=O)(=O)c1cc([C@@]2(O)NC(=O)c3ccccc32)ccc1Cl	.	.	-3%	.	.	.
CCc1nnc(NC(=O)c2cc(Cl)ccn2)s1	51%	?	-11%	16µM*	.	20µM*
S=c1[nH]nc(-c2cnccn2)n1-c1ccccc1	30%	-3%	1%	32µM*	.	?
O=C(N/N=C/c1cccc([N+](=O)[O-])c1)c1ccc(CN2CCOCC2)cc1	45%	-16%	4%	-25%	8%	-2%
O=C1C(=Cc2ccco2)CCCC1=Cc1ccco1	?	-18%	-3%	56µM*	.	.

From PubChem BioAssay
